Compound activity: PubChem, The Scripps Research Institute Molecular Screening Center
MITF inh = inhibitors of human MITF; hit rate 0.91% among 650,000; AlphaScreen MITF homodimerization, bead proximity signal; AID 1259374; O75030; inhibition, % at 2.6 µM; in the data active = inhibition above about 50%;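 note: 0% = vehicle wells with protein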
Target sequence (O75030 whole entry, looked up): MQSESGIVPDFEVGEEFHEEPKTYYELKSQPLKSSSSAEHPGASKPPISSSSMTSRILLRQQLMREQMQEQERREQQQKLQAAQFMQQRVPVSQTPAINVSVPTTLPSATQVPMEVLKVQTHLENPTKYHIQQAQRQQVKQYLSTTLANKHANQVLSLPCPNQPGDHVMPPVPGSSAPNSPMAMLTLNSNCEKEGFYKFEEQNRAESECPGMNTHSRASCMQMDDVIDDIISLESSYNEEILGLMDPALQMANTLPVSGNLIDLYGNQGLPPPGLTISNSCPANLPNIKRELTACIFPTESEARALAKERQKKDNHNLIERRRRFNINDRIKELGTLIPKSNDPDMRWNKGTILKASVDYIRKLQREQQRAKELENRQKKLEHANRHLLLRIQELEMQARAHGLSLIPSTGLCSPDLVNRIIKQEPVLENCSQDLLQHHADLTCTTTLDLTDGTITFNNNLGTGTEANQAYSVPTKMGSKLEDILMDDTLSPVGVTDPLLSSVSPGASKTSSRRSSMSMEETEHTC
FBW7 act = human FBW7 E3 ligase activation, primary screen; Q969H0; AlphaScreen FBW7–phospho-cyclin E peptide binding, activator screen; normalized activity (activation), % at 26.1 µM; hit rate 0.13% among 650,000; AID 1259310; in the data active = normalized activity above about 1.9%;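 note: purified mutant Fbw7 with reduced substrate affinity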
GPR151 ag = activates the human receptor GPR151; activation, % at 11.2 µM; AID 1508602; PathHunter beta-arrestin GPR151 cells, luminescence; hit rate 1% among 650,000; in the data active = activation above about 4.9%;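 note: 0% = median of compound wells and 100% = cells with positive control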
TEAD-YAP block = TEAD-YAP interaction inhibition; AID 1259422; hit rate 1.4% among 640,000; HEK-TIYL cells, TEAD-Gal4/YAP UAS-luciferase luminescence; inhibition, % at 9.12 µM; in the data active = inhibition above about 32%;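 note: 0% = median of test compound wells and 100% = reference inhibitor wells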
Starred values were filed as active, the others as inactive. Hits are enriched below; roughly 3.4% of the tested compounds scored in any of these assays.

How did COC(=O)Nc1cc([N+](=O)[O-])cc([N+](=O)[O-])c1Br do in these assays?
MITF inh: -4; FBW7 act: 0; GPR151 ag: 4; TEAD-YAP block: 99*

Results for CC1=C(C(=O)Nc2ccccc2F)C(c2ccsc2)C2=C(CC(C)(C)CC2=O)N1 (stereo not drawn) ?
MITF inh: -3; FBW7 act: 0; GPR151 ag: 0; TEAD-YAP block: 55*

What do the screens show for `Cc1cccc(C)c1OCCOCCNC(C)(C)C`?
MITF inh: 43; FBW7 act: 0; GPR151 ag: 1; TEAD-YAP block: 7

Results for Cc1ccc(C)n1-c1ccc(C(=O)O)cc1O ?
MITF inh: 62*; FBW7 act: -1; GPR151 ag: -1; TEAD-YAP block: -10

What do the screens show for `Cc1ccc(C2CC(=O)n3c(nc4ccccc43)N2)cc1` (stereo not drawn)?
MITF inh: 12; FBW7 act: 0; GPR151 ag: 1; TEAD-YAP block: -7

What do the screens show for `CCOc1ccc(CC(=O)N2CCN(S(=O)(=O)c3cc4c5c(c3)CCN5C(=O)CC4)CC2)cc1`?
MITF inh: -2; FBW7 act: 0; GPR151 ag: 1; TEAD-YAP block: 10

What do the screens show for `O=C(Nc1ccc(OCc2ccccc2)cc1)c1ccc(CN2CCOCC2)cc1`?
MITF inh: 7; FBW7 act: 0; GPR151 ag: 1; TEAD-YAP block: 49*

Results for Cc1[nH]c2ccccc2c1C(=O)/C(C#N)=C/c1ccc(N(C)CCO)cc1 ?
MITF inh: 13; FBW7 act: 0; GPR151 ag: 1; TEAD-YAP block: 38*

How did COc1ccc2nc(Nc3nc(-c4ccccn4)cs3)sc2c1 do in these assays?
MITF inh: 51*; FBW7 act: -2; GPR151 ag: 1; TEAD-YAP block: 49*

How did Cc1ccc(NC(=O)c2cc([N+](=O)[O-])ccc2O)cc1 do in these assays?
MITF inh: 26; FBW7 act: 0; GPR151 ag: -10; TEAD-YAP block: 76*

What do the screens show for `COc1ccc(NC(=O)CCCC(=O)c2ccccc2)cn1`?
MITF inh: -2; FBW7 act: 0; GPR151 ag: 0; TEAD-YAP block: 3

Results for CC(=O)Nc1ccc(Nc2nc3ccccc3n3nnnc23)cc1 ?
MITF inh: 5; FBW7 act: 0; GPR151 ag: 0; TEAD-YAP block: 38*

What do the screens show for `COc1ccc(C(=O)Nc2noc3ccccc23)cc1`?
MITF inh: -5; FBW7 act: 0; GPR151 ag: -11; TEAD-YAP block: 86*

What do the screens show for `COc1ccc(-c2cc(-c3ccccc3)c(C#N)c(S(C)=O)n2)cc1` (stereo not drawn)?
MITF inh: -8; FBW7 act: 0; GPR151 ag: 0; TEAD-YAP block: 53*

Results for Cc1c(Br)c(O)c(Br)c2sc(=O)oc12 ?
MITF inh: 79*; FBW7 act: -1; GPR151 ag: 0; TEAD-YAP block: 4

How did Cc1nc(N2CCC(C)CC2)c2c(C)c(C(=O)NCCC3=CCCCC3)sc2n1 do in these assays?
MITF inh: -1; FBW7 act: 1; GPR151 ag: -1; TEAD-YAP block: -6

How did CCOC(=O)C1=C(C)N=c2s/c(=C\c3c(OCC)ccc4ccccc34)c(=O)n2C1c1ccccc1 (stereo not drawn) do in these assays?
MITF inh: 11; FBW7 act: 1; GPR151 ag: -2; TEAD-YAP block: -7

Results for COc1cc(Nc2cc(N3CCN(C(=O)c4ccco4)CC3)c3noc4c3c2C(=O)c2ccccc2-4)cc(OC)c1OC ?
MITF inh: 9; FBW7 act: 0; GPR151 ag: -2; TEAD-YAP block: 40*

What do the screens show for `c1ccc(-c2csc3ncnc(NCc4ccccn4)c23)cc1`?
MITF inh: -2; FBW7 act: 0; GPR151 ag: 0; TEAD-YAP block: 13

What do the screens show for `CC(C)c1cccc(OCCCCNCCO)c1`?
MITF inh: 21; FBW7 act: 0; GPR151 ag: -1; TEAD-YAP block: -9

Results for N#Cc1cccc(NC(=O)C[n+]2c(N)sc3ccc4ccccc4c32)c1 ?
MITF inh: -2; FBW7 act: 0; GPR151 ag: 0; TEAD-YAP block: 43*

What do the screens show for `CC1CN(CCOc2ccc3ccccc3c2)CC(C)O1` (stereo not drawn)?
MITF inh: 30; FBW7 act: 0; GPR151 ag: -1; TEAD-YAP block: -11

How did COc1cc(C(=O)/C=C/Nc2ccc(C)cc2O)cc(OC)c1OC do in these assays?
MITF inh: 5; FBW7 act: 0; GPR151 ag: -1; TEAD-YAP block: 49*

Results for O=C(N/N=C/c1cc([N+](=O)[O-])ccc1O)c1ccccc1O ?
MITF inh: 87*; FBW7 act: 0; GPR151 ag: 0; TEAD-YAP block: 7

What do the screens show for `N#Cc1cccc(CSc2nc3ccncc3[nH]2)c1`?
MITF inh: 6; FBW7 act: 1; GPR151 ag: -1; TEAD-YAP block: 2

Results for COc1ccc(-n2c(SCC(=O)Nc3ccccc3OC)nc3ccsc3c2=O)cc1 ?
MITF inh: 4; FBW7 act: 0; GPR151 ag: -1; TEAD-YAP block: 2

What do the screens show for `Cc1nc(C)n(-c2ccc(Nc3ncc4ccc(-c5cn[nH]c5)cc4n3)cc2)n1`?
MITF inh: 11; FBW7 act: 0; GPR151 ag: -1; TEAD-YAP block: 73*

How did O=C(Nc1ccc(Cc2ccncc2)cc1)c1ccc(Oc2ccc(C(=O)Nc3ccc(Cc4ccncc4)cc3)cc2)cc1 do in these assays?
MITF inh: 6; FBW7 act: 0; GPR151 ag: 0; TEAD-YAP block: 62*

How did COc1ccccc1C(NC(C)=O)c1cc([N+](=O)[O-])c2cccnc2c1O (stereo not drawn) do in these assays?
MITF inh: 85*; FBW7 act: -1; GPR151 ag: 0; TEAD-YAP block: -8

Results for O=c1c(CN2CCc3ccccc3C2)coc2ccccc12 ?
MITF inh: 31; FBW7 act: 0; GPR151 ag: 1; TEAD-YAP block: 34*

Results for O=c1oc2cc(Cl)c(O)c(Cl)c2s1 ?
MITF inh: 55*; FBW7 act: 0; GPR151 ag: -1; TEAD-YAP block: 14

How did CCCCCOC(=O)c1ccc(N2C(=O)C3C4c5ccccc5C(c5ccccc54)C3C2=O)cc1 (stereo not drawn) do in these assays?
MITF inh: -5; FBW7 act: 0; GPR151 ag: -1; TEAD-YAP block: 2

What do the screens show for `CCOC(=O)c1ccc2c(c1)C1C=CCC1C(c1ccc(Cl)cc1)N2` (stereo not drawn)?
MITF inh: 12; FBW7 act: 0; GPR151 ag: -1; TEAD-YAP block: 10

Results for COc1ccc(Br)cc1CN1CCCCC1 ?
MITF inh: -2; FBW7 act: 0; GPR151 ag: 1; TEAD-YAP block: 5

Results for O=S(=O)(O)CCc1cc[n+](CC(O)CO)cc1 (stereo not drawn) ?
MITF inh: 8; FBW7 act: 2.8*; GPR151 ag: -1; TEAD-YAP block: 6

Results for O=C(CSc1nc2ccccc2c(=O)n1CCCN1CCCCC1)Nc1ccccc1Cl ?
MITF inh: -7; FBW7 act: 0; GPR151 ag: 2; TEAD-YAP block: -18

What do the screens show for `CC(C)(C)CC(=O)N1CCC2(CCC(=O)N2Cc2ccccc2)CC1`?
MITF inh: 10; FBW7 act: 0; GPR151 ag: 0; TEAD-YAP block: -3
